Several values for one entry are separate records, joined by “and”; a condition that tells them apart may be missing. Identical values can stand only once. Records with an inconclusive call do not appear. A structure can be active in one record and inactive in another. Activity calls are given as the source filed them. Unless noted, the call rests on the fitted dose curve.

From PubChem BioAssay (Tox21) come the findings set out here.

A short description of test [1]: Nuclear factor erythroid 2-related factor 2/antioxidant responsive element (Nrf2/ARE) small molecule agonists: qHTS cell viability counter screen in human keratinocytes (AID 1919968; active means well fitted curve in the direction sought with a large enough effect in the repeat runs; an effect the other way counts as inactive or inconclusive; further: nearly all actives have a fitted effect of over 55% in size; further: potency means the concentration at half of the fitted maximal effect). A digest of the protocol: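 Stably transfected HaCaT (KeratinoSens), 1,500/well. Test agents in DMSO were applied for 23 h, 37 C/5% CO2. CellTiter-Fluor was incubated 1 h before the fluorescence read.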

Test [2] in a line: Nuclear factor erythroid 2-related factor 2/antioxidant responsive element (Nrf2/ARE) small molecule agonists: luciferase reporter gene qHTS assay in human keratinocytes (AID 1919969). Further: nearly all actives have a fitted effect of over 35% in size. Further: potency means the concentration at half of the fitted maximal effect.
Test [3] deals with Gonadotropin-releasing hormone receptor (Homo sapiens) (UniProt P30968). The experiment in a line: Human gonadotropin-releasing hormone receptor (GnRHR) small molecule agonists, calcium flux assay in GnRHR-HEK293 cells (AID 1920063). Further: nearly all actives have a fitted effect of over 35% in size. Further: potency means the concentration at half of the fitted maximal effect. A digest of the protocol: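 Stable human GnRHR HEK293 line. 18 h plating, then calcium dye for 1 h at 37 C. Agonist-mode compound addition from DMSO stocks; fluorescence monitored 3 min.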

In test [4] the target is KiSS-1 receptor (Homo sapiens) (UniProt Q969F8). The experiment in a line: Human kisspeptin (KISS1R) small molecule agonists, calcium flux assay in KISS1R-HEK293 cells (AID 1920064; active means well fitted curve in the direction sought with a large enough effect in the repeat runs; an effect the other way counts as inactive or inconclusive; further: potency means the concentration at half of the fitted maximal effect). A digest of the protocol: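 After overnight (18 h) culture at 37 C/5% CO2, human KISS1R-HEK293 cells received calcium dye for 1 h, then test compound; emission at 540 nm (excitation 480 nm) was tracked for 3 min.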

A short description of test [5]: G protein-coupled receptor (GPCR) small molecule agonists, calcium flux assay: HEK293 wild type cell line counter screen (AID 1920065). Further: potency means the concentration at half of the fitted maximal effect. A digest of the protocol: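 Following 18 h incubation at 37 C/5% CO2, plates got calcium dye for 1 h; compounds, ATP or DMSO were then pinned in and fluorescence followed kinetically (480/540 nm).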
Test [6] in a line: p53 small molecule agonists, cell-based qHTS assay with human liver microsomes (AID 1963577).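 Further: p53 response element beta-lactamase reporter cells with liver microsomes plus NADPH.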 A digest of the protocol:
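With metabolic activation: human liver microsomes (0.5 mg/mL final) plus NADPH (0.5 mg/mL final) added alongside compounds to p53RE-bla cells; 16 h 37 C exposure; beta-lactamase read by LiveBLAzer fluorescence.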

Test [7] can be described thus: p53 small molecule agonists, cell-based qHTS assay with human liver microsomes: qHTS cell viability counter screen (AID 1963579). Further: nearly all actives have a fitted effect of over 45% in size. Further: potency means the concentration at half of the fitted maximal effect. The gist of the method:
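Metabolic activation used human liver microsomes and NADPH, both 0.5 mg/mL final, over 16 hours at 37 C on p53RE-bla cells (4,000/well). Cytotoxicity measured by CellTiter-Glo luminescence, 30 min at room temperature.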

Test [8] can be described thus: p53 small molecule agonists, cell-based qHTS assay with rat liver microsomes: qHTS cell viability counter screen (AID 1963580). Further: nearly all actives have a fitted effect of over 45% in size. Further: potency means the concentration at half of the fitted maximal effect. A digest of the protocol:
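After the beta-lactamase ratio was read, CellTiter-Glo was added to the same wells and luminescence measured at 30 min; cells had been treated 16 h at 37 C with compounds, rat liver microsomes and NADPH (0.5 mg/mL final each).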

A short description of test [9]: p53 small molecule agonists, cell-based qHTS assay: qHTS cell viability counter screen (AID 1963581). Further: nearly all actives have a fitted effect of over 45% in size. Further: potency means the concentration at half of the fitted maximal effect. A digest of the protocol: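 qHTS counter screen: 16 h compound exposure at 37 C of p53RE-bla HCT-116 cells (4,000 per well, seeded 5 h prior), cell viability by ATP luminescence.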
Test [10] is described as follows: p53 small molecule agonists, cell-based qHTS assay (AID 1963582; active means well fitted activation curve with a large enough effect in the signal ratio in the repeat runs, not every such curve was filed as active; the % refers to the signal ratio). A digest of the protocol: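 Measured: fluorescence from cleaved LiveBLAzer substrate. System: p53RE-bla cells, 16 h compound treatment at 37 C, 2 h substrate step at room temperature.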
Test [11] deals with 5-hydroxytryptamine receptor 2A (Homo sapiens) (UniProt P28223). The experiment in a line: 5-hydroxytryptamine receptor 2A (HTR2A) small molecule agonists, cell-based qHTS assay (AID 1963587). Further: nearly all actives have a fitted effect of over 30% in size. Further: potency means the concentration at half of the fitted maximal effect. The gist of the method:
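CHO cells stably expressing human HTR2A, plated 18 h, loaded with calcium dye 1 h at 37 C. Agonist mode: compounds added and intracellular calcium fluorescence recorded kinetically for 2 min at 1 sec intervals.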

Test [12] has as its target Muscarinic acetylcholine receptor M1 (Homo sapiens) (UniProt P11229). The experiment in a line: Cholinergic receptor muscarinic 1 (CHRM1) small molecule antagonists, cell-based qHTS assay (AID 1963588). Further: nearly all actives have a fitted effect of over 40% in size. Further: potency means the concentration at half of the fitted maximal effect. A digest of the protocol: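 Compounds were tested at 15 concentrations in three independent runs. Dye-loaded CHRM1-CHO cells were exposed 5 min at room temperature before stimulation by acetylcholine added at 50nM. Intracellular calcium was read kinetically on FDSS for 3 min.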

The target is the same in test [13]. The experiment in a line: Cholinergic receptor muscarinic 1 (CHRM1) small molecule agonists, cell-based qHTS assay (AID 1963589). Further: nearly all actives have a fitted effect of over 35% in size. Further: potency means the concentration at half of the fitted maximal effect. A digest of the protocol: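 Kinetic fluorescence (1 s intervals) of calcium-sensitive dye in human M1 CHO cells after compound addition; cells pre-incubated 18 h at 37 C/5% CO2 and dye-loaded 1 h.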
A short description of test [14]: cAMP Responsive Elements (CRE) small molecule agonists, cell-based qHTS assay (AID 1963590). A digest of the protocol:
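Test agents in DMSO were incubated 3 h at 37 C/5% CO2 with CRE-bla HEK 293T cells seeded 18 h earlier; LiveBLAzer B/G FRET substrate was added and read after 2 h at room temperature.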

A short description of test [15]: cAMP Responsive Elements (CRE) small molecule antagonists, cell-based qHTS assay (AID 1963591; active means well fitted inhibition curve with a large enough effect in the signal ratio in the repeat runs, not every such curve was filed as active; the % refers to the signal ratio). The gist of the method: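 Reporter line CRE-bla HEK 293T in dialyzed-FBS DMEM; cells preincubated 18 h, treated 3 h with compound plus NKH477 (0.25 uM final); LiveBLAzer FRET, 2 h RT.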
For test [16], the target named is Beta-2 adrenergic receptor (Homo sapiens) (UniProt P07550). The experiment in a line: Adrenergic beta2 receptor (ADRB2) small molecule antagonists, cell-based qHTS assay (AID 1963592). Further: nearly all actives have a fitted effect of over 50% in size. Further: potency means the concentration at half of the fitted maximal effect. The gist of the method:
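Assay format: CHO-ADRB2 cells, 18-20hr seeding at 37C/5% CO2, then compound plus 1nM isoproterenol agonist mix for 0.5hr RT. Homogeneous time-resolved fluorescence cAMP detection after 1hr, expressed as 665/615 nm ratio.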

Test [17] has the same target. The experiment in a line: Adrenergic beta2 receptor (ADRB2) small molecule agonists, cell-based qHTS assay (AID 1963593).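 Further: CHO cells stably overexpressing human ADRB2.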 The gist of the method: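 CHO cells stably over-expressing ADRB2 were plated overnight at 37C, then dosed with compounds plus a stimulation mix containing 100uM IBMX and 25uM Ro-20-1724 for 0.5hr at room temperature. cAMP was measured by HTRF competition, 1hr.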

Test [18] concerns the target D(2) dopamine receptor (Homo sapiens) (UniProt P14416). The experiment in a line: Dopamine D2 receptor (DRD2) small molecule agonists, cell-based qHTS assay (AID 1963594). Further: nearly all actives have a fitted effect of over 35% in size. A digest of the protocol: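 HEK293 cells stably expressing human DRD2, pre-treated with PDE inhibitor Ro20-1724 (0.1 mM final) and compound 10 min at room temperature, then stimulated with NKH477 (200nM […]) for 30 min. cAMP read by HTRF (665/620 nm).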

The target is the same in test [19]. The experiment in a line: Dopamine D2 receptor (DRD2) small molecule antagonists, cell-based qHTS assay (AID 1963595; active means well fitted inhibition curve with a large enough effect in the signal ratio in the repeat runs, with a control signal flat; the % refers to the signal ratio; further: potency means the concentration at half of the fitted maximal effect). The gist of the method:
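DRD2-HEK293; 0.1 mM Ro20-1724; cpd 10 min RT; NKH477 200 nM + quinpirole 12 nM, 30 min RT; HTRF cAMP (cAMP-d2/anti-cAMP cryptate), 665/620 nm ratio after 1 h.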

The target of test [20] is 5-hydroxytryptamine receptor 2A (Homo sapiens) (UniProt P28223). The experiment in a line: 5-hydroxytryptamine receptor 2A (HTR2A) small molecule antagonists, cell-based qHTS assay (AID 1963586). Further: nearly all actives have a fitted effect of over 45% in size. Further: potency means the concentration at half of the fitted maximal effect. A digest of the protocol: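 CHO cells stably expressing human HTR2A were plated for 18 h at 37 C, then loaded with calcium dye for 1 h. Compounds were preincubated 5 min at room temperature before DOI (4 nM solution) was added. Kinetic fluorescence was read for 3 min.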
5-hydroxytryptamine receptor 2A (Homo sapiens), sequence (P28223 whole entry, looked up): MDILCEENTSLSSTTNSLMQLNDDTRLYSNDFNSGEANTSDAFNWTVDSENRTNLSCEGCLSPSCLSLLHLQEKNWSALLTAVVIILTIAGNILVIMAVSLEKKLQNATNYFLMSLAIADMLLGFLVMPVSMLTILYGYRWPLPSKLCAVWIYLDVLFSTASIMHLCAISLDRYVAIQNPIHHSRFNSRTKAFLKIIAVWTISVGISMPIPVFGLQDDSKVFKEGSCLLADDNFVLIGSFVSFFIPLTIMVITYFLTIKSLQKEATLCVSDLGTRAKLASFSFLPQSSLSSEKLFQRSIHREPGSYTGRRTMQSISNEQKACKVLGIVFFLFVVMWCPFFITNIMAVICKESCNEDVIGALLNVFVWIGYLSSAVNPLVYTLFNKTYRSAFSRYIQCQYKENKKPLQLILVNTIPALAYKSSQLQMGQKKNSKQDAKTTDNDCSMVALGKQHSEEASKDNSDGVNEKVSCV

Muscarinic acetylcholine receptor M1 (Homo sapiens), sequence (P11229 whole entry, looked up): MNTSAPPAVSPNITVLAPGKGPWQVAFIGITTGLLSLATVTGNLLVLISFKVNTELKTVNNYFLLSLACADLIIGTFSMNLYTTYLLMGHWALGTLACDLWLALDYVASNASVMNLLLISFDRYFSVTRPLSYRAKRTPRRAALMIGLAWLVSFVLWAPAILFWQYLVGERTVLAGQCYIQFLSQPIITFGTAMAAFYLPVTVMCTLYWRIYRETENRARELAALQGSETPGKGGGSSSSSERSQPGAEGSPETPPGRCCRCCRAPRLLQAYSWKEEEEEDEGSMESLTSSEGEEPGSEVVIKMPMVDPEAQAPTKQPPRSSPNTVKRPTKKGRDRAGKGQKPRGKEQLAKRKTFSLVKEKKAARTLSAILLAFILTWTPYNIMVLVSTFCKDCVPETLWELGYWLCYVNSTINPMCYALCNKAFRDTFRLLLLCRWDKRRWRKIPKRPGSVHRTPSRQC
KiSS-1 receptor (Homo sapiens), sequence (Q969F8 whole entry, looked up): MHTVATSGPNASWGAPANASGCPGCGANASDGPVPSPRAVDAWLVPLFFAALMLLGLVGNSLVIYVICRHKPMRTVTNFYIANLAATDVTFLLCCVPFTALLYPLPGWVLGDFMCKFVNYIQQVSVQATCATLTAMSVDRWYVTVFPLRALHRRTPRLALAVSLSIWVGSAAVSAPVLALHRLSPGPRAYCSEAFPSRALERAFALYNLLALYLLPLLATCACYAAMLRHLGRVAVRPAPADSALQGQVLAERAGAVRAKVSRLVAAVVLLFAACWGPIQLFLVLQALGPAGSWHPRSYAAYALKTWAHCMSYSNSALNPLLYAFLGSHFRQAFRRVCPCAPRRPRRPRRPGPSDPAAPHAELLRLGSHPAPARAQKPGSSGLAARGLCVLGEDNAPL
Beta-2 adrenergic receptor (Homo sapiens), sequence (P07550 whole entry, looked up): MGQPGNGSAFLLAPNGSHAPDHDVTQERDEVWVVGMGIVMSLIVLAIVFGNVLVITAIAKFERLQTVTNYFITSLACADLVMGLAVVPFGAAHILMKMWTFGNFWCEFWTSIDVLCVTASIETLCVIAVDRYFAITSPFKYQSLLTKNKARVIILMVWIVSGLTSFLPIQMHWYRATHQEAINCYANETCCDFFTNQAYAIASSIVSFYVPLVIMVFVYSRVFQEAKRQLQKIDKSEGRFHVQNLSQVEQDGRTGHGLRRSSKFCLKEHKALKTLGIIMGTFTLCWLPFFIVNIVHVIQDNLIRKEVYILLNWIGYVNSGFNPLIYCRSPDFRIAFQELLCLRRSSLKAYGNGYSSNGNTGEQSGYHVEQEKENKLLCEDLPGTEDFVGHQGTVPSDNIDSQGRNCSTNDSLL
D(2) dopamine receptor (Homo sapiens), sequence (P14416 whole entry, looked up): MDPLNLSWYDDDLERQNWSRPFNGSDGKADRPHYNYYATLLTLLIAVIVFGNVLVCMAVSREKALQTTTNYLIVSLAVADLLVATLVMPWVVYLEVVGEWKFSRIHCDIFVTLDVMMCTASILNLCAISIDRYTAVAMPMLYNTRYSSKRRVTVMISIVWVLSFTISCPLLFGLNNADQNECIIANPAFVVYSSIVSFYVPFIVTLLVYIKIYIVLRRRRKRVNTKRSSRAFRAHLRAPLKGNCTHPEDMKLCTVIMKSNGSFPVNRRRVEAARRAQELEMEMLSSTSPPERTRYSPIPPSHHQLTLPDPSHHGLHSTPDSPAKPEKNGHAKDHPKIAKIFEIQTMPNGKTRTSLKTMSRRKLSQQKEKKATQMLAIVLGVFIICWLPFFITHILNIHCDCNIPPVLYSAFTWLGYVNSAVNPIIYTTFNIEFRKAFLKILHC
Gonadotropin-releasing hormone receptor (Homo sapiens), sequence (P30968 whole entry, looked up): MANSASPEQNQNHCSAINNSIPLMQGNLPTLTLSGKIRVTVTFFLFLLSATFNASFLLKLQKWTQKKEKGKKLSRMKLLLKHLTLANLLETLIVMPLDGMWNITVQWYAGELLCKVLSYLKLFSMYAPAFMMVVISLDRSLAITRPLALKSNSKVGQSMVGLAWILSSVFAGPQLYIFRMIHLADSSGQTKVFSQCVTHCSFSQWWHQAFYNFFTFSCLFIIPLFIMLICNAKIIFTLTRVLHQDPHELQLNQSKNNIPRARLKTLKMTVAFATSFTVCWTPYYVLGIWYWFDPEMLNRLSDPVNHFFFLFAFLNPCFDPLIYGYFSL

For the molecule `NC(=O)NC1NC(=O)NC1=O` (configuration not stated), the Potency entry in test [1], in test [2], in test [3], in test [4], in test [5] and in [6] was “inactive” in each case. Moreover, the Potency entry in test [7], in test [8], in [9], in test [10], in test [11] and in [12] was “inactive” throughout. Besides, the Potency result in test [13], in test [14], in [15], in test [16], in test [17] and in test [18] was “inactive” in each case. In addition, in test [19], the Potency entry was “inactive”.
With `OCCOCCN1CCN(C(c2ccccc2)c2ccc(Cl)cc2)CC1` (configuration not stated), the Potency result in test [1], in [2], in test [3], in test [4], in test [5] and in [6] was “inactive” in each case. Moreover, the Potency result in [7], in test [8], in test [9], in test [10], in [11] and in [13] was “inactive” throughout. In addition, the Potency entry in test [14], in [15], in test [18] and in test [19] was “inactive” each time. The Potency in test [20] was 1.47 µM (active) and 1.63 µM (active); in test [12], 7.38 µM (active); in [16], “inactive and 26.6 µM (active)”.
For `CCCOC(=O)c1ccccc1`, the Potency result in [1], in [2], in test [3], in test [4], in test [5] and in [6] was “inactive” each time. In addition, the Potency entry in test [7], in [8], in test [9], in test [10], in test [20] and in [11] was “inactive” in each case. Also, the Potency entry in test [12], in test [13], in test [14], in test [15], in [16] and in [18] was “inactive” throughout. For the same molecule, the Potency entry in test [19] is “inactive”.
As for `O=S(=O)(O)c1ccc(O)cc1`, the Potency result in test [1], in [2], in test [3], in test [4], in test [5] and in test [6] was “inactive” in each case. In addition, the Potency result in [7], in [8], in test [9], in test [10], in test [11] and in [12] was “inactive” throughout. Besides, the Potency result in [13], in test [14], in [15], in test [16], in test [18] and in test [19] was “inactive” in each case.
In the case of `CCN=c1cc2oc3cc(NCC)c(C)cc3c(-c3ccccc3C(=O)OCC)c-2cc1C`, the Potency entry in test [1], in test [6], in test [20] and in test [12] was “inactive” in each case. Moreover, the Potency entry in test [2] is “inactive and 27.3 µM (active)”; in test [3] it was 12.3 µM (active) and 7.76 µM (active); in [4] it was 17.3 µM (active) and 21.9 µM (active); in test [5] it was 38.8 µM (active) and 30.9 µM (active); in [7], 40.6 µM (active) and 40.8 µM (active); in test [8], 20.4 µM (active) and 40.8 µM (active). The Potency in test [9] is 45.6 µM (active); in test [11], 5.47 µM (active) and 19.5 µM (active); in [13] it was 19.4 µM (active) and 19.5 µM (active); in [19], 34.4 µM (active).
Turning to `C=CC(=O)OCCOCCOCCOCCOC(=O)C=C`, the Potency in test [1] is 61.4 µM (active) and 48.1 µM (active); in test [2], 24.5 µM (active) and 27.1 µM (active). For the same molecule, the Potency result in test [3], in test [4], in test [5], in [6], in test [7] and in test [8] was “inactive” each time. Moreover, the Potency entry in test [10], in test [20], in test [12], in test [13], in [18] and in test [19] was “inactive” in each case.
As for `CC(=O)NS(=O)(=O)c1ccc(N)cc1`, the Potency result in [1], in test [2], in [3], in [4], in test [5] and in test [6] was “inactive” in each case. Further, the Potency entry in test [7], in test [8], in [9], in test [10], in test [20] and in test [11] was “inactive” throughout. Besides, the Potency entry in [12], in test [13], in test [14], in test [15], in [16] and in test [18] was “inactive” throughout. The Potency entry in test [19] was “inactive”.
